Screen size: about 290,000 compounds; about 3,000 (1%) were called active. No stated cut-off is given here; in the data, active means inhibition mostly above about 36% (no sharp cut-off); inactive means mostly below about 34%. The full list was thinned out, with actives kept by preference.
What follows are molecules tested against T1, Nucleotide-binding oligomerization domain-containing protein 1, Homo sapiens (UniProt Q9Y239) (assay: inhibition of NOD1-driven NF-kB reporter – cell-based, luminescence, uHTS, primary screen (AID 1578)).
T1 sequence (whole entry): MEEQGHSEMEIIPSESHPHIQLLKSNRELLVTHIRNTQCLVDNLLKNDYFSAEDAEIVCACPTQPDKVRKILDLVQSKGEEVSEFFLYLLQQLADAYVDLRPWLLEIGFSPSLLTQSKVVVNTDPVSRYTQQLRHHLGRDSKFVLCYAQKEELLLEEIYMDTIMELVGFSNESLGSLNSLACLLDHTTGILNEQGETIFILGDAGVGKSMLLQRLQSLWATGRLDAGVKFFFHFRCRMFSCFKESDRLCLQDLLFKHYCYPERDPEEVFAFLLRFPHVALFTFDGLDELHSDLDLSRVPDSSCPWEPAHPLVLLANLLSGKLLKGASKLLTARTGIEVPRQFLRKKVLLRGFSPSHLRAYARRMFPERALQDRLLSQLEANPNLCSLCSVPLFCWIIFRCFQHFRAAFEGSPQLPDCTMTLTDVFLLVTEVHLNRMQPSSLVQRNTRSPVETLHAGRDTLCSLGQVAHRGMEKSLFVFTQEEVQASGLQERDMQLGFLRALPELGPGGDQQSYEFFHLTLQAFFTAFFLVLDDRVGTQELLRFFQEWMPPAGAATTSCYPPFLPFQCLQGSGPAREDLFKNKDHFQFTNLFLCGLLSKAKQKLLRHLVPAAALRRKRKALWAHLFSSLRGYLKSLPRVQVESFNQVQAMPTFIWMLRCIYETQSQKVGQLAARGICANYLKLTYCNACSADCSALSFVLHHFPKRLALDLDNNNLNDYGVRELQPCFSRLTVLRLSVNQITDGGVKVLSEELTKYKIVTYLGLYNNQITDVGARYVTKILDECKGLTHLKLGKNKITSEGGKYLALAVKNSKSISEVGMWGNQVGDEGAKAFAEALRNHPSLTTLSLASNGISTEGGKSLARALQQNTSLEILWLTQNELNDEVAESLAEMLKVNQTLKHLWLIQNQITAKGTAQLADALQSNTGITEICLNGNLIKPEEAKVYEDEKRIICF

outcome, active:
COc1ccc(OC)c(/C=C/c2ccc3cccc(O)c3n2)c1
COCCOC(=O)c1[nH]c2c(c1C)C(=O)CC(c1cc(OC)c(OC)c(OC)c1)C2 (stereo not drawn)
N#C/C(=C(/O)COc1ccc(Cl)cc1)c1nc2ccccc2s1
CCOC(=O)c1c(-c2ccccc2)oc2cc(Br)c(O)c(C=O)c12
O=S(=O)(Nc1nc2ccccc2nc1N1CCN(c2ccccc2F)CC1)c1ccc(Cl)cc1
COc1ccc(CCNc2ncnc3sc(C)cc23)cc1OC.Cl
O=C(NC(NC(=S)Nc1ccc(Cl)cc1Cl)C(Cl)(Cl)Cl)c1cccc([N+](=O)[O-])c1 (stereo not drawn)
O=C(OCn1ncc(Cl)c(Cl)c1=O)c1ccccc1Cl
CC(C)(C)c1ccc(-c2noc(CCC(N)=O)n2)cc1
CCn1nc(C)cc1C(=O)NC1CCCc2c1cnn2-c1ccc(C)c(C)c1 (stereo not drawn)
COc1ccc(-n2nc(C#N)c(Cl)cc2=O)cc1
C/C(=N\Nc1ncnc2sc(C)c(C)c12)c1ccccn1
N#C/C(=C(/O)Cc1cccc2ccccc12)c1nc2ccccc2s1
C=CCn1c(SCC(=O)Nc2sccc2C(N)=O)nc2sc(CC)cc2c1=O
NC(=S)N/N=C\c1c(OCc2ccccc2Cl)ccc2ccccc12
O=C(COc1ccc(Cl)cc1Cl)Nc1ccc(C(=O)Nc2ccccc2C(=O)O)cc1
CCOc1cc(C)c(Cl)cc1S(=O)(=O)n1nnc2ccccc21
Cc1ccc(-n2[nH]c(C)c(/C=N/Nc3ccc([N+](=O)[O-])cc3[N+](=O)[O-])c2=O)cc1C
N#Cc1c(NC(=O)CSc2ncn[nH]2)sc2c1CCCC2
CCOC(=O)c1csc(Nc2nc3ccc(F)cc3s2)n1
CCC(=O)Nc1cccc(C(=O)/C=C/c2cc(Br)ccc2OC)c1
N#CC1=C(N)N2C(=C(C#N)C1c1ccc(Br)cc1)Nc1ccccc12 (stereo not drawn)
O=C(NC(Nc1nc2ccc([N+](=O)[O-])cc2s1)(C(F)(F)F)C(F)(F)F)c1ccccc1Cl
Brc1ccc2ncnc(Nc3cccc4ccccc34)c2c1
CCOC(=O)c1ccc(NC(=O)Cn2ncc(Cl)c(Cl)c2=O)cc1
c1ccc(CCc2nn3c(-c4ccncc4)nnc3s2)cc1
C/C(=N\NC(=O)Cc1ccc(Cl)cc1)c1ccccn1
Cc1cc(C(=O)N/N=C/c2cc(Br)cc(Br)c2OC(=O)c2cccc(F)c2)n[nH]1
C/C(=N\NC(=O)C(C)Oc1ccc([N+](=O)[O-])cc1)c1ccccn1 (stereo not drawn)
CCOC(=O)c1sc(NC(=O)CSc2n[nH]c(-c3ccccc3)n2)c(C#N)c1C
Cn1c2c(c(=O)n(C)c1=O)C(C(F)(F)F)(C(F)(F)F)N=C(c1ccc(Cl)cc1)N2
Cc1ccccc1-c1nc(CSc2nc3c(c(=O)[nH]2)CCC3)c(C)o1
CC(C)(C)c1ccc(-c2noc(CCC(=O)Nc3cccnc3)n2)cc1
CC1CCc2nc(N)c(C#N)c(-c3cccnc3)c2C1 (stereo not drawn)
COc1ccc(NC(=O)/C(Cl)=C(/Cl)S(=O)Cc2ccccc2)cn1 (stereo not drawn)
Cc1cccc(Sc2c(C=O)c3ccccc3n2C)c1
Cc1ccc2nc(NC(=O)CSCC(=O)OCC(=O)c3ccc(Br)cc3)sc2c1
CCc1ccc(-c2nc(CSCC(=O)N3CCN(c4ccccn4)CC3)c(C)o2)cc1
NC(=O)c1sc2nc3c(c(-c4ccccc4)c2c1N)CCC3
O=C(N/N=C/c1ccc([N+](=O)[O-])s1)c1ccncc1
Cc1ccccc1Oc1cc(-n2ncc(Cl)c(Cl)c2=O)ncn1
COc1ccc(-c2cn[nH]c2-c2ccc(OC)cc2)cc1
COc1ccc2cc3c(N)nn(C(=O)Cc4ccccc4OC)c3nc2c1
O=C(Nc1ccc([N+](=O)[O-])cc1)Nc1nc(-c2ccc(Cl)s2)cs1
Cc1ccc(-c2csc3ncnc(Sc4nnc(CN5CCCCCC5=O)o4)c23)cc1
Cc1ccc(S(=O)(=O)N2CCN(c3ncnc4sccc34)CC2)cc1
COc1ccc(NC(=O)c2ccc(-c3ccccc3)cc2)cc1NS(=O)(=O)c1ccc(F)cc1
Cn1c(=O)[nH]c(=O)c2c1nc(N1CCC(Cc3ccccc3)CC1)n2Cc1ccccc1
CCCCCCc1cc2cc(S(=O)(=O)c3ccc(F)c(Cl)c3)c(=O)oc2cc1O
CC(C)(C)OC(=O)NCCc1nnc(S(=O)(=O)Cc2ccc(Cl)cc2Cl)o1
COc1ccc(CCNc2ncnc3cc(OC)c(OC)cc23)cc1OC
O=C(Nc1cc(C(F)(F)F)cc(C(F)(F)F)c1)Nc1cnn(-c2ccc([N+](=O)[O-])cc2)c1C(F)(F)F
O=C(NC1CCCCC1)N1CCN(c2nc(-c3ccccc3)cs2)CC1
Cn1c(-c2ccccc2)c(C(=O)CCl)c2ccccc21
O=c1c(Cl)c(Cl)cnn1Cc1nnc(-c2ccccc2Br)o1
CCOC(=O)/C=C/C(=O)Nc1cccc([N+](=O)[O-])c1
O=C(Nc1nc(-c2cccs2)cs1)c1ccc(S(=O)(=O)N2CCCC2)cc1
O=C(OCn1ncc(Br)c(Br)c1=O)c1ccc(F)cc1
CC(C)NC(=O)c1sc(=S)n2c1[nH]c(=O)c1ccc(C(=O)NCCc3ccc(Cl)cc3)cc12
Oc1c(I)cc(Cl)c2cccnc12
O=C(Nc1ccc(S(=O)(=O)N2CCOCC2)cc1)c1ccc(CN2CCc3ccccc3C2)cc1
Brc1ccc2ncnc(NCc3cccnc3)c2c1
Cc1ccc(N(C(=O)CCl)C(C(=O)NC2CCCCC2)c2cccnc2)cc1C (stereo not drawn)
CC(NC(=O)OC(C)(C)C)C(=O)Oc1cc2oc(=O)cc(-c3ccccc3)c2cc1Cl (stereo not drawn)
Cc1cc(C(=O)CSc2nc3ccccc3c(=O)n2C)c(C)n1Cc1ccc2c(c1)OCO2
CC(C)(C)C(=O)/C(=C/c1ccc(Cl)cc1)n1cncn1
O=c1cc(CSc2ccc(Cl)cc2)nc(-c2ccccn2)[nH]1
COc1ccc(OC)c(Nc2nc(N)nc(CCl)n2)c1
CCC1Sc2ccc(S(=O)(=O)Nc3ccc(OC)c(OC)c3)cc2NC1=O (stereo not drawn)
CC(=O)c1c(C)[nH]c(C(=O)COC(=O)c2cccc(S(=O)(=O)N(C)c3ccccc3)c2)c1C
COc1ccc2cc3c(N)nn(C(=O)c4cccc(F)c4)c3nc2c1
CC1CC(C)CN(C(=O)/C=C/c2ccc([N+](=O)[O-])s2)C1 (stereo not drawn)
COC(=O)c1cccc2c1-c1ccccc1/C2=N/O
Cc1ccc(S(=O)(=O)Nc2cccc3ncccc23)s1
COC(=O)c1ccc(Nc2c([N+](=O)[O-])c(=O)oc3ccccc23)cc1
CCN(Cc1ccccc1)S(=O)(=O)c1ccc(C(=O)Nc2nnc(C3CC3)o2)cc1
Cc1ccc(OCCN2CCN(c3ncnc4sc(C)c(C)c34)CC2)cc1
Cc1ccc(C(=O)N/N=C/c2ccc([N+](=O)[O-])s2)cc1
c1csc(C2=Nn3c(nnc3-c3ccncc3)SC2)c1
COc1ccc(S(=O)(=O)Nc2ccccc2C(=O)Nc2nc(-c3ccc(F)cc3)cs2)cc1OC
COc1ccc(NC(=O)/C(Cl)=C(/Cl)S(=O)Cc2ccccc2Cl)cn1 (stereo not drawn)
C/C(=N\NC(=O)COc1ccccc1-c1ccccc1)c1ccccn1
CN(C)c1ccnc2sc(C(N)=O)c(N)c12
Cn1c(=NC(=O)CCl)sc2ccccc21
O=[N+]([O-])c1ccc(O)c(-c2cc(C(F)(F)F)nc(-c3ccccc3)n2)c1
COc1ccc(CCNc2cc(N3CCN(C(=O)c4ccccc4F)CC3)ccc2[N+](=O)[O-])cc1OC
COc1cccc(-n2nnnc2S(C)(=O)=O)c1
Cc1ccc(C)c(N2CCN(C(=O)CCCCCn3c(=S)[nH]c4ccc(N5CCOCC5)cc4c3=O)CC2)c1
COc1ccc(-c2csc3ncnc(NCCN4CCOCC4)c23)cc1
O=C(N/N=C/c1ccccn1)c1cc([N+](=O)[O-])cc([N+](=O)[O-])c1
CC1CCCCN1S(=O)(=O)c1ccc(C(=O)Nc2nnc(-c3ccccc3Cl)o2)cc1 (stereo not drawn)
COc1ccc(C(=O)Nc2ccc(-c3ccc(C)o3)cc2)cc1S(=O)(=O)N1CCOCC1
Cn1cc(C(=O)CCl)c2ccccc21
c1ccc(CN2CCN(c3ncnc4c3[nH]c3ccccc34)CC2)cc1
CC1=CC(C)(C)Nc2ccc(OC(=O)CN3C(=O)C4CCCCC4C3=O)cc21 (stereo not drawn)
O=[N+]([O-])c1ccc(NC(=S)NCCc2ccc(Cl)cc2)cc1
O=C(Nc1nc(-c2cc(F)ccc2F)cs1)c1ccccn1
Cc1ccc(N(Cc2cc(=O)[nH]c3ccccc23)C(=O)CCl)cc1
O=C(Cn1ncc(Cl)c(Cl)c1=O)c1ccc(Cl)cc1
COc1ccc(-c2cc(C(F)(F)F)nc(S(C)(=O)=O)n2)cc1OC
O=c1[nH]c(=O)n(Cc2ccco2)c2c1C(C(F)(F)F)(C(F)(F)F)N=C(c1ccc(F)cc1)N2
CCCCCn1c(SCCc2ccccc2)nc2c1c(=O)[nH]c(=O)n2C
COCCn1c(C)cc(C(=O)COC(=O)c2cccc(O)c2)c1C
CCCc1nc2c(=O)n(C)c(=O)nc-2n(C)n1
COc1ccc(C(=O)N/N=C(\C)c2ccccn2)cc1OC
COc1ccc(-c2cc(=O)oc3c(C)c(OC(=O)c4cccs4)ccc23)cc1
O=C(c1cc(COc2cccc3cnccc23)on1)N1CCCC(CCCO)C1 (stereo not drawn)
N#Cc1c2ccc(O)cc2n2ccccc12
O=C(N/N=C/c1ccc([N+](=O)[O-])s1)c1ccccc1Br
O=C(Nc1nnc(-c2ccc3c(c2)CCCC3)o1)c1ccccc1Cl
CN(C)S(=O)(=O)c1cccc(NC(=O)c2ccc(COc3ccccc3)cc2)c1
Cc1ccc(-c2c3c(nc4sc(C(N)=O)c(N)c24)CCC3)cc1
CCC(=O)Nc1ccc(C(=O)Cn2ncc(Cl)c(Cl)c2=O)cc1
